Data: PubChem BioAssay (NCATS)
Results filed as inconclusive are left out. Calls of active or inactive are those of the source. Unless noted, the call rests on the fitted dose curve; in most records, active means well fitted curve in the direction sought with a large enough effect; inconclusive means small, poorly fitted or top-dose-only effect, or another doubt; inactive means no such curve, though single readings can be large; an effect the other way counts as inactive or inconclusive.

What was measured:
[1] = biological target: ATP-dependent 6-phosphofructokinase (Trypanosoma brucei brucei) (UniProt O15648); assay: qHTS Assay to Find Inhibitors of T. brucei phosphofructokinase: hit validation (AID 492961);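 further: luminescence reports ADP formed as PFK phosphorylates fructose-6-phosphate with ATP; on the % scale 0 is the no-effect control and ±100 the full control effect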
Procedure, shortened: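 Measures ADP output of PFK (1.25 nM) at 0.1 mM ATP, 0.5 mM F6P, pH 8.0 TEA buffer with 5 mM MgCl2. No-enzyme wells define full inhibition; uninhibited enzyme wells define zero.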

[2] = biological target: Ubiquitin carboxyl-terminal hydrolase 1 (Homo sapiens) (UniProt O94782); assay: Inhibitors of USP1/UAF1: Pilot qHTS (AID 504865);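 further: rhodamine fluorescence freed from ubiquitin-rhodamine substrate followed over time; top concentration of the series differs between compounds; on the % scale 0 is the no-effect control and ±100 the full control effect; nearly all actives have a fitted effect of over 35% in size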
Procedure, shortened: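 USP1/UAF1 complex (1nM) preincubated with compound 15 min at room temperature, then Ub-Rho substrate (150nM final) added. Fluorescence read kinetically at 480/540 nm, 6 reads every 60 seconds. Buffer: 50mM HEPES pH 7.8, 0.5mM EDTA, 0.1 mg/ml BSA, 1mM TCEP, 0.01% Tween-20.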

[3] = biological target: Luciferin 4-monooxygenase (Photinus pyralis) (UniProt P08659); assay: Biochemical firefly luciferase enzyme assay for NPC (AID 624030);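 further: purified P. pyralis luciferase at 10 nM with luciferin and ATP substrate; 0% = DMSO and -100% = full luciferase inhibition by PTC124 control; nearly all actives have a fitted effect of over 70% in size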
Procedure, shortened: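 Direct inhibition of firefly luciferase enzyme (10 nM final, 50 mM Tris Acetate) assessed by luminescence within 5 minutes. Percent activity scaled between DMSO and PTC124 positive control, with concentration-effect curves classified by fit quality and response.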

[4] = S16 Schwann cell viability assay (CellTiter-Glo assay) (AID 624031);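 further: native untransfected S16 rat Schwann cells; cellular ATP luminescence as a viability measure; plate controls were DMSO-treated cells for no effect and cell-free wells for full effect; nearly all actives have a fitted effect of over 70% in size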
Procedure, shortened: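 Cells were seeded at 500-750 per well in phenol red-free DMEM with 10% FBS and left overnight. Compounds or DMSO were pinned in, incubation ran 24 h at 37 °C/5% CO2, then CellTiter-Glo reagent was added and luminescence measured.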

[5] = S16 Schwann cell PMP22 intronic element beta-lactamase assay (AID 624044; calls by dose curve; further: potency means the concentration at half of the fitted maximal effect; nearly all actives have a fitted effect of over 15% in size)
Procedure, shortened: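 Rat S16 Schwann cells with beta-Lac driven by a PMP22 intronic element, compound-treated 24 h at 37 °C. LiveBLAzer FRET B/G read: 460 nm normalized to potassium clavulanate vs DMSO; 535 nm FRET as viability; concentration-effect curves classified.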

Furin (Homo sapiens) = Furin (Homo sapiens) (UniProt P09958); assay: Furin counterscreen qHTS for Zika virus inhibitors (AID 1347149);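 further: purified recombinant full-length human furin enzyme at 5 nM; fluorescence gain from furin cutting a BOC-RVRR-AMC peptide substrate over 15 min; top concentration of the series differs between compounds; plate controls were no-inhibitor control for no effect and no-enzyme control for full effect; nearly all actives have a fitted effect of over 70% in size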
Procedure, shortened: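 Fluorogenic cleavage of BOC-RVRR-AMC (2 microM final, Km ~15 µM) was monitored (ex 340, em 450 nm) at 37C after 15 min RT preincubation of 5 nM furin with compounds in HEPES pH 7.0 buffer with CaCl2 and Triton X-100. Percent inhibition was fitted to a 4-parameter Hill curve.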

[6] = system: Zika virus NS2B-NS3 protease (unlinked); assay: Optimization of GU AMC qHTS for Zika virus inhibitors: Unlinked NS2B-NS3 protease assay (AID 1347151);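 further: 0% = no-inhibitor control and -100% = no-enzyme control; nearly all actives have a fitted effect of over 80% in size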
Procedure, shortened: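 Noncovalent complex of NS2B hydrophilic domain and NS3 protease domain, 25 nM final, in 10 mM Tris-HCl pH 8.0, 0.01% Tween 20. AMC fluorescence change over 15 min at room temperature was fitted to a 4-parameter Hill equation.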

[7] = Vero cells viability qHTS for Zika virus inhibitors (AID 1347167); further: on the % scale 0 is the no-effect control and ±100 the full control effect
Procedure, shortened: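 Compounds were tested in concentration series on cells grown in DMEM containing 4% FBS. After 24 to 48 hours, cellular ATP was measured by luminescence with CellTiter Glo.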

[8] = qHTS profiling for inhibitors of Plasmodium falciparum proliferation (AID 504749); further: nearly all actives have a fitted effect of over 60% in size; further: potency means the concentration at half of the fitted maximal effect;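 on activity, negative = inhibition: 0% = DMSO vehicle and full inhibition = artemisinin control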; settings: P. falciparum in erythrocytes, SYBR Green DNA, 72 h, at 28.7 µM (top of the series)
Procedure, shortened: (§1)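 Infected RBCs, 0.3% parasitemia/2.5% Hct final; cpd 72 h, 37 C, 5% CO2; lysis buffer with saponin/triton/SYBR Green I, o/n RT dark; FI 485/535; norm. to artemisinin (0.29 uM) and DMSO.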

3D7 = assay: as above; settings: P. falciparum in erythrocytes, SYBR Green DNA, 72 h; series mostly up to 28.7 µM
Procedure, shortened: as §1

AS120 = assay: as above; settings: P. falciparum in erythrocytes, SYBR Green DNA, 72 h; series mostly up to 28.7 µM
Procedure, shortened: as §1

ATS95 = assay: as above; settings: P. falciparum in erythrocytes, SYBR Green DNA, 72 h; series mostly up to 28.7 µM
Procedure, shortened: as §1

C2A = assay: as above; settings: P. falciparum in erythrocytes, SYBR Green DNA, 72 h; series mostly up to 28.7 µM
Procedure, shortened: as §1

CP185 = assay: as above; settings: P. falciparum in erythrocytes, SYBR Green DNA, 72 h; series mostly up to 28.7 µM
Procedure, shortened: as §1

CP191 = assay: as above; settings: P. falciparum in erythrocytes, SYBR Green DNA, 72 h; series mostly up to 28.7 µM
Procedure, shortened: as §1

CP192 = assay: as above; settings: P. falciparum in erythrocytes, SYBR Green DNA, 72 h; series mostly up to 28.7 µM
Procedure, shortened: as §1

CP201 = assay: as above; settings: P. falciparum in erythrocytes, SYBR Green DNA, 72 h; series mostly up to 28.7 µM
Procedure, shortened: as §1

CP211 = assay: as above; settings: P. falciparum in erythrocytes, SYBR Green DNA, 72 h; series mostly up to 28.7 µM
Procedure, shortened: as §1

CP215 = assay: as above; settings: P. falciparum in erythrocytes, SYBR Green DNA, 72 h; series mostly up to 28.7 µM
Procedure, shortened: as §1

CP237 = assay: as above; settings: P. falciparum in erythrocytes, SYBR Green DNA, 72 h; series mostly up to 28.7 µM
Procedure, shortened: as §1

CP238 = assay: as above; settings: P. falciparum in erythrocytes, SYBR Green DNA, 72 h; series mostly up to 28.7 µM
Procedure, shortened: as §1

CP247 = assay: as above; settings: P. falciparum in erythrocytes, SYBR Green DNA, 72 h; series mostly up to 28.7 µM
Procedure, shortened: as §1

CP250 = assay: as above; settings: P. falciparum in erythrocytes, SYBR Green DNA, 72 h; series mostly up to 28.7 µM
Procedure, shortened: as §1

CP252 = assay: as above; settings: P. falciparum in erythrocytes, SYBR Green DNA, 72 h; series mostly up to 28.7 µM
Procedure, shortened: as §1

CP256 = assay: as above; settings: P. falciparum in erythrocytes, SYBR Green DNA, 72 h; series mostly up to 28.7 µM
Procedure, shortened: as §1

CP262 = assay: as above; settings: P. falciparum in erythrocytes, SYBR Green DNA, 72 h; series mostly up to 28.7 µM
Procedure, shortened: as §1

CP266 = assay: as above; settings: P. falciparum in erythrocytes, SYBR Green DNA, 72 h; series mostly up to 28.7 µM
Procedure, shortened: as §1

CP269 = assay: as above; settings: P. falciparum in erythrocytes, SYBR Green DNA, 72 h; series mostly up to 28.7 µM
Procedure, shortened: as §1

CP291 = assay: as above; settings: P. falciparum in erythrocytes, SYBR Green DNA, 72 h; series mostly up to 28.7 µM
Procedure, shortened: as §1

CP305 = assay: as above; settings: P. falciparum in erythrocytes, SYBR Green DNA, 72 h; series mostly up to 28.7 µM
Procedure, shortened: as §1

CP315 = assay: as above; settings: P. falciparum in erythrocytes, SYBR Green DNA, 72 h; series mostly up to 28.7 µM
Procedure, shortened: as §1

CP325 = assay: as above; settings: P. falciparum in erythrocytes, SYBR Green DNA, 72 h; series mostly up to 28.7 µM
Procedure, shortened: as §1

CP329 = assay: as above; settings: P. falciparum in erythrocytes, SYBR Green DNA, 72 h; series mostly up to 28.7 µM
Procedure, shortened: as §1

DFO2036 = assay: as above; settings: P. falciparum in erythrocytes, SYBR Green DNA, 72 h; series mostly up to 28.7 µM
Procedure, shortened: as §1

DIV30 = assay: as above; settings: P. falciparum in erythrocytes, SYBR Green DNA, 72 h; series mostly up to 28.7 µM
Procedure, shortened: as §1

Dd2 = assay: as above; settings: P. falciparum in erythrocytes, SYBR Green DNA, 72 h; series mostly up to 28.7 µM
Procedure, shortened: as §1

ECU = assay: as above; settings: P. falciparum in erythrocytes, SYBR Green DNA, 72 h; series mostly up to 28.7 µM
Procedure, shortened: as §1

FAB9 = assay: as above; settings: P. falciparum in erythrocytes, SYBR Green DNA, 72 h; series mostly up to 28.7 µM
Procedure, shortened: as §1

HB3 = assay: as above; settings: P. falciparum in erythrocytes, SYBR Green DNA, 72 h; series mostly up to 28.7 µM
Procedure, shortened: as §1

JCK = assay: as above; settings: P. falciparum in erythrocytes, SYBR Green DNA, 72 h; series mostly up to 28.7 µM
Procedure, shortened: as §1

PC15 = assay: as above; settings: P. falciparum in erythrocytes, SYBR Green DNA, 72 h; series mostly up to 28.7 µM
Procedure, shortened: as §1

PC26 = assay: as above; settings: P. falciparum in erythrocytes, SYBR Green DNA, 72 h; series mostly up to 28.7 µM
Procedure, shortened: as §1

PC49 = assay: as above; settings: P. falciparum in erythrocytes, SYBR Green DNA, 72 h; series mostly up to 28.7 µM
Procedure, shortened: as §1

SC27B = assay: as above; settings: P. falciparum in erythrocytes, SYBR Green DNA, 72 h; series mostly up to 28.7 µM
Procedure, shortened: as §1

TAB113 = assay: as above; settings: P. falciparum in erythrocytes, SYBR Green DNA, 72 h; series mostly up to 28.7 µM
Procedure, shortened: as §1

TAB165 = assay: as above; settings: P. falciparum in erythrocytes, SYBR Green DNA, 72 h; series mostly up to 28.7 µM
Procedure, shortened: as §1

Ubiquitin carboxyl-terminal hydrolase 1 (Homo sapiens), sequence (O94782 whole entry, looked up): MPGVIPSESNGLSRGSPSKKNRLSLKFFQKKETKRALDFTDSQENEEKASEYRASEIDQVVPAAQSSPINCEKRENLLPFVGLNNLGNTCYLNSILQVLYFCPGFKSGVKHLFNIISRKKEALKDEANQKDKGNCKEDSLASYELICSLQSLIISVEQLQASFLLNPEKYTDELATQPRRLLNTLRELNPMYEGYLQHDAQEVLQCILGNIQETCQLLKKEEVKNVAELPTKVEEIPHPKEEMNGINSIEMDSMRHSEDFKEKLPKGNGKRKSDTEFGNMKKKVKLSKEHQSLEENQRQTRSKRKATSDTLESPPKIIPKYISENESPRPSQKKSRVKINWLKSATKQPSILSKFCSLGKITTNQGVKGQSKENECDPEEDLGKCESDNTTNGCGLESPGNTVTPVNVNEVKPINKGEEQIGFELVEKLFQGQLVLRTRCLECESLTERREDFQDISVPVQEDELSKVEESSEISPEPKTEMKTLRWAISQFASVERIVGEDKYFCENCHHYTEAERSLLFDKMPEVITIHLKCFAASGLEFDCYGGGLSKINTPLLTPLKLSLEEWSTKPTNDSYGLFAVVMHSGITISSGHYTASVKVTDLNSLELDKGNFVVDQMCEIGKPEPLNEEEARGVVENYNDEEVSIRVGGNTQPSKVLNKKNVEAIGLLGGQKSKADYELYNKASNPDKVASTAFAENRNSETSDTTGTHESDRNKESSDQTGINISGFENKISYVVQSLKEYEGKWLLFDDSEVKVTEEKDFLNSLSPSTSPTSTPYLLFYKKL
ATP-dependent 6-phosphofructokinase (Trypanosoma brucei brucei), sequence (O15648 whole entry, looked up): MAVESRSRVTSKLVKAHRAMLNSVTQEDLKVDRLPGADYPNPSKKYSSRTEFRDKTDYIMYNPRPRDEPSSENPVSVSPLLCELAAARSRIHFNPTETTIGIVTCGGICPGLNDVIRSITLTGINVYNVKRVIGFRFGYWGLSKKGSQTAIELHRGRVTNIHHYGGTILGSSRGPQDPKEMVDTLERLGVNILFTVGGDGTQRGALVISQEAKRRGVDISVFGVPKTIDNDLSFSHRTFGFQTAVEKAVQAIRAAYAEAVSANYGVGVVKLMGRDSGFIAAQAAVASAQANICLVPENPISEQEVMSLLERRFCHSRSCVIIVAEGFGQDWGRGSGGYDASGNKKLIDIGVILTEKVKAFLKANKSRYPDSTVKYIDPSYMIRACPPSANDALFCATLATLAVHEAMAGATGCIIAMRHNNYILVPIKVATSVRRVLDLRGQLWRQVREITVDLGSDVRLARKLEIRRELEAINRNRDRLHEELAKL
Luciferin 4-monooxygenase (Photinus pyralis), sequence (P08659 whole entry, looked up): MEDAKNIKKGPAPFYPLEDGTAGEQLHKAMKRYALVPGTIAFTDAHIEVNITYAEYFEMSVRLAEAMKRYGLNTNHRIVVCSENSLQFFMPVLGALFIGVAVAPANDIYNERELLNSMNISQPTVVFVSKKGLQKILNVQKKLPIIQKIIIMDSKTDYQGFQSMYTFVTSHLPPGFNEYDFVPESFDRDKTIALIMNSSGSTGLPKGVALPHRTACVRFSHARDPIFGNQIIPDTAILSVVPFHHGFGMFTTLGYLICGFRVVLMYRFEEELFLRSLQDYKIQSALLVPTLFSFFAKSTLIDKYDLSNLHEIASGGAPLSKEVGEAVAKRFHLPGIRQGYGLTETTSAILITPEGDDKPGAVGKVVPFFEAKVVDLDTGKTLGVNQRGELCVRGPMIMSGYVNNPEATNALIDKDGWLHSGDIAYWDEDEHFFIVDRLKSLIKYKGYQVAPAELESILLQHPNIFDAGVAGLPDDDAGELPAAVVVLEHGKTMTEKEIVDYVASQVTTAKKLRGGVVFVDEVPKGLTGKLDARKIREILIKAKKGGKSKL
Furin (Homo sapiens), sequence (P09958 whole entry, looked up): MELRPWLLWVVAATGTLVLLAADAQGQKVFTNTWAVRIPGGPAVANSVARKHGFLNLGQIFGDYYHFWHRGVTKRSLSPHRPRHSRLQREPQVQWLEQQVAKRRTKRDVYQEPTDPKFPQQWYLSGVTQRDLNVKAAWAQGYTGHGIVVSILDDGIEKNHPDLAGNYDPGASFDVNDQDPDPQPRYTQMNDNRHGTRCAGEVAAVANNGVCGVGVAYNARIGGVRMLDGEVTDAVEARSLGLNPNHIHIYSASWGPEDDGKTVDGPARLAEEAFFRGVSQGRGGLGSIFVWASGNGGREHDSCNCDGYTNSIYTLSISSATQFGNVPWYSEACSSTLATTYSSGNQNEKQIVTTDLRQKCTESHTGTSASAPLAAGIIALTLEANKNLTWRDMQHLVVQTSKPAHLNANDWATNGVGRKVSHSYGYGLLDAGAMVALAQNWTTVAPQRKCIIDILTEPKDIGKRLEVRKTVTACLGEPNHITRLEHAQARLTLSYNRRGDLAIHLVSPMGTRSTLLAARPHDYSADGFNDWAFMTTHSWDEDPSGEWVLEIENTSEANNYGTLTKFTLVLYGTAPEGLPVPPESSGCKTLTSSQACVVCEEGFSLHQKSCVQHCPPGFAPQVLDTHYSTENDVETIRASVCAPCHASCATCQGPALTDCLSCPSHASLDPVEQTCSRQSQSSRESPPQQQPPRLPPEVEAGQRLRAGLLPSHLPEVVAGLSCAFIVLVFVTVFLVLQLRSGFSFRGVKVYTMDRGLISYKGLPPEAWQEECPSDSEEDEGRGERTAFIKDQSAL

O=C1c2cccc3c2[C@@H](CCC3)CN1[C@@H]1CN2CCC1CC2
inactive: outcome [1] | Potency [2] | Potency [3] | outcome [4] | Potency (Furin (Homo sapiens)) | Potency [6] | Potency [7] | activity, negative = inhibition ([8]; parasite line A) -7.65% | activity, negative = inhibition ([8]; parasite line B) 6.33% | Potency (3D7) | Potency (AS120) | Potency (ATS95) | Potency (C2A) | Potency (CP185) | Potency (CP191) | Potency (CP192) | Potency (CP201) | Potency (CP211) | Potency (CP215) | Potency (CP238) | Potency (CP247) | Potency (CP250) | Potency (CP252) | Potency (CP256) | Potency (CP262) | Potency (CP266) | Potency (CP269) | Potency (CP291) | Potency (CP305) | Potency (CP315) | Potency (CP325) | Potency (CP329) | Potency (DFO2036) | Potency (DIV30) | Potency (ECU) | Potency (FAB9) | Potency (HB3) | Potency (JCK) | Potency (PC15) | Potency (PC26) | Potency (PC49) | Potency (SC27B) | Potency (TAB113) | Potency (TAB165)
active: Potency [5] 11.2 µM | Potency (CP237) 10 µM | Potency (Dd2) 12.6 µM
